Screening results (PubChem BioAssay)
An excerpt weighted towards active compounds, which were near 1.3% of everything screened.
NR2F2 inh: NR2F2 transcriptional activity inhibitors, primary screen, cell-based, luciferase reporter, HEK293T, luminescence. inhibition, % at 8.6 µM. 370,000 tested, 0.7% active. HEK293T NGFI-A luciferase reporter. AID 686940, 2013. COUP transcription factor 2 (Homo sapiens), P24468;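 active means inhibition above a per-plate cutoff, mean inhibition of test wells between control levels plus 3 SD, cut at about 38% in these data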;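 further: cells cotransfected with COUP-TFII expression vector driving the NGFI-A reporter; 0% = median of COUP-TF2 test wells and 100% = reporter-only cells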
NR5A2 inv ag: LRH-1 (NR5A2) inverse agonists, primary screen, cell-based, luminescence, HEK293T, StAR-luciferase reporter. AID 602396, 2012. 360,000 tested, 0.13% active. Nuclear receptor subfamily 5 group A member 2 (Homo sapiens), O00482. LRH-1 transfected, 24 h. inhibition, % at 3.6 µM;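 active means inhibition above the mean inhibition of all tested compounds plus 3 SD, cut at about 73% in these data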;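 further: 0% = DMSO wells and 100% = reporter-only cells lacking LRH-1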
Gli-Sufu antag: Gli-Sufu pathway antagonists, primary screen, luciferase luminescence, Sufu-KO-LIGHT cells, uHTS. Sufu-KO-LIGHT fibroblasts, Gli luciferase reporter luminescence. AID 588413, 2011. inhibition, % at 5 µM. 340,000 tested, 0.74% active;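 active means inhibition above about 55%, limit read from the data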;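 further: 0% = DMSO-treated cells and 100% = wells with medium but no cells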
SRC3 inh: SRC3 coactivator transcriptional activity inhibitors, primary screen, cell-based, luminescence | HEK293 GAL4-SRC3 luciferase reporter | inhibition, % at 3.6 µM | 360,000 tested, 0.17% active | Nuclear receptor coactivator 3 (Homo sapiens), Q9Y6Q9 | AID 588352, 2011;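 active means inhibition above a per-campaign cutoff, the mean of all compounds plus 3 SD, cut at about 60% in these data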;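 further: 0% = DMSO-treated cells and 100% = gossypol-treated cells at 36 µM; higher means less SRC3-driven luciferase light from the GAL4 reporter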
NCOA2 inhibitor: inhibition of GAL4-SRC2 driven luciferase reporter, primary screen, SRC2 inhibitor project, cell-based, luminescence. HEK293 GAL4-SRC2 luciferase reporter. inhibition, % at 9 µM. 370,000 tested, 0.17% active. AID 651957, 2012;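 active means inhibition above the mean inhibition of all tested compounds plus 3 SD, set per campaign, cut at about 52% in these data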;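 further: 0% = DMSO treated cells and 100% = cells given Gossypol at 36 µM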
SRC1 inh: SRC1 coactivator transcriptional activity inhibitors, primary screen, cell-based, luminescence | Nuclear receptor coactivator 1 (Homo sapiens), Q15788 | HEK293 GAL4-SRC1 luciferase reporter | inhibition, % at 3.6 µM | 360,000 tested, 0.12% active | AID 588354, 2011;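 active means inhibition above the campaign mean plus 3 SD, with each screening campaign given its own cutoff, cut at about 60% in these data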;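 further: 0% = DMSO treated cells and 100% = gossypol at 36 µM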
Gli-Sufu confirm: Gli-SUFU pathway antagonists, confirmation, single concentration, luciferase luminescence, Sufu-KO-LIGHT cells; shares compounds with Gli-Sufu antag; Gli luciferase reporter; AID 602428, 2012; inhibition, % at 5 µM; 2,500 tested, 40% active;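 active means mean inhibition at 5 µM reaching about 45%, limit read from the data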;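 further: plate controls were DMSO-treated cells for no effect and wells lacking cells for full effect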
SufuKO cytotox: cytotoxicity in Sufu-KO-LIGHT cells, confirmation, cytotoxicity control for Gli-SUFU antagonist project, cell-based, ATP luminescence, single concentration. cytotoxicity, % at 5 µM. 2,500 tested, 32% active. AID 651994, 2013. shares compounds with Gli-Sufu antag;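 active means mean cytotoxicity at 5 µM above about 25%, limit read from the data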;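 further: cells exposed to compound overnight for roughly 16 to 18 hours; plate controls were DMSO wells with cells for no effect and medium without cells for full effect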
Wnt3a cs: Wnt3a reporter signal inhibition, confirmation, counter-screen for Gli-SUFU antagonist project, Wnt-LIGHT cells, luminescence, single concentration; shares compounds with Gli-Sufu antag; Wnt3a-driven luciferase reporter; inhibition, % at 6.25 µM; 2,500 tested, 20% active;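 active means mean inhibition above about 25%, limit read from the data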
An asterisk follows results filed as active; . = no result shown.

SMILES	NR2F2 inh	NR5A2 inv ag	Gli-Sufu antag	SRC3 inh	NCOA2 inhibitor	SRC1 inh	Gli-Sufu confirm	SufuKO cytotox	Wnt3a cs
c1ccc(-c2cn(-c3ccccc3)c3[n+]2CCS3)cc1	10	6	65*	14	15	-10	64*	26*	13
COc1ccc(-c2cc(C(=O)N3CCCCCC3)c3ccccc3n2)cc1	-6	-19	50	-53	2	-24	16	22	-11
O=C(OCCN1CCN(C2CN(Cc3cn(Cc4ccccc4F)nn3)S(=O)(=O)C2)CC1)c1cc2ccccc2o1 (stereo unspecified)	6	.	.	.	-2	.	.	.	.
Cc1ccc(Cn2cc(CN(C(C)(C)C)S(=O)(=O)c3ccc(F)cc3Br)nn2)cc1	16	.	.	.	28	.	.	.	.
O=C(Cc1c[nH]c2ccccc12)Nc1ccc(Nc2cccnc2)c(-c2cc(F)cc(F)c2)c1	-13	.	.	.	3	.	.	.	.
CC(C)CN1C(=O)[C@@]2(CC(=O)N(C)C2c2ccccc2)c2cc(-n3cc(CO)nn3)ccc21 (stereo partly specified)	-15	.	.	.	6	.	.	.	.
CC1(C)Cc2ccccc2C2=C(C(=O)N3CCCCCC3)C(=O)C(=O)N21	14	11	72*	14	-33	-16	12	11	-6
O=C(Cn1nnc(-c2ccncc2)n1)Nc1ccc(Cl)cc1	-5	.	.	.	-37	.	.	.	.
C/C=C/COC(=O)c1[nH]c2c(c1C)C(=O)CC(c1ccco1)C2 (stereo unspecified)	-50	32	56*	13	15	-12	67*	60*	-7
CN(C)[C@@H]1CCN(c2cccc3c2S(=O)(=O)N(C2CC2)CCCO3)C1	-2	.	.	.	-9	.	.	.	.
Fc1ccc(-c2cc(-c3nnc4sc(-c5cccs5)nn34)[nH]n2)cc1	1	.	.	.	-22	.	.	.	.
Cc1cccc(/C=N/NC(=O)c2cc(Br)ccc2O)n1	-9	-30	-1	-37	-9	-19	.	.	.
Nc1nc(NCc2ccco2)nc(N2CCCC2)c1[N+](=O)[O-]	4	-14	10	12	-2	8	.	.	.
Cc1ccc(C)c(C(=O)CN2C(=O)c3ccccc3S2(=O)=O)c1	-14	-31	27	-67	-19	-40	.	.	.
O=C(NCCc1ccccc1)OCc1cn(Cc2cccc(Cl)c2)nn1	9	.	.	.	1	.	.	.	.
CC(Oc1ccc(Br)cc1Br)C(=O)Nc1cccnc1Cl (stereo unspecified)	1	-18	52	2	3	3	9	11	-31
COC(=O)c1ccccc1NC(=O)Cn1c(-c2nonc2N)nc2ccccc21	.	34	58*	-2	.	-1	63*	63*	-4
C=CCN(CC#Cc1ccc(C(F)(F)F)cc1)Cc1ccc(OC)cc1OC	-1	.	.	.	19	.	.	.	.
CCOC(=O)C1(Cc2cccc(OC)c2)CCN(C/C=C/c2ccc(OC)cc2)CC1	19	19	53	20	24	11	38	28*	-38
CC(NCc1ccco1)C(=O)N1CCN(c2ccc(F)cc2)CC1 (stereo unspecified)	-8	.	.	.	-33	.	.	.	.
CCOc1ccc2nc(N3CCCC(C(=O)NCCCN4CCCCC4)C3)sc2c1 (stereo unspecified)	-21	-47	65*	-43	-25	-38	20	11	-212
COc1ccccc1N1CCN(CC(O)c2c(C)[nH]c3ccccc23)CC1 (stereo unspecified)	-5	4	61*	1	2	2	20	21	-29
CC(C1=CCCCC1)c1cnn(C)c1 (stereo unspecified)	-19	.	.	.	-10	.	.	.	.
CCN(CC)S(=O)(=O)c1ccc(Cl)c(NC(=O)COC(=O)c2ccc(O)cc2)c1	18	-27	-9	14	7	-17	.	.	.
O=C(NCCCn1ccnc1)c1ccc(S(=O)(=O)N2CCCCCC2)cc1	8	1	2	0	0	-5	.	.	.
SMILES	NR2F2 inh	NR5A2 inv ag	Gli-Sufu antag	SRC3 inh	NCOA2 inhibitor	SRC1 inh	Gli-Sufu confirm	SufuKO cytotox	Wnt3a cs
Cn1c(CNC(=O)CNC(=O)c2ccccc2F)cc(=O)n(C)c1=O	-1	-2	53	-2	2	2	4	12	-23
COC(=O)c1c(-n2cnnn2)sc(C)c1C	9	6	50	6	-12	0	20	2	-41
COC(=O)[C@]12C[C@H](CC(=O)N3CCN(C(=O)c4ccco4)CC3)C(=O)N(Cc3ccc(Cl)cc3Cl)C1=C[C@H](C1CCCC1)O[C@@H]2C	-7	.	.	.	21	.	.	.	.
Cc1cc(/C=C2/SC(=S)N(c3ccc([N+](=O)[O-])cc3)C2=O)c(C)n1-c1cccnc1	11	1	81*	22	20	14	82*	20	-8
CCc1nnc(NC(=O)C(C)C)s1	-2	10	93*	5	14	7	11	-14	5
COc1nc(NCCC2=CCCCC2)nc(OC)n1	0	-15	99*	7	-39	-10	18	3	-20
Oc1ccccc1Nc1nc(NCc2ccco2)c2ccccc2n1	15	-9	12	5	5	-1	.	.	.
CCn1c(=O)n(CC(=O)N2CCCC2)c(=O)c2ccccc21	-16	.	.	.	-5	.	.	.	.
O=C(c1ccccc1SCc1ccccc1)N1CCOCC1	-5	-17	61*	-9	-3	2	17	-2	9
O=C1/C(=C/c2ccccc2)SC(=S)N1CCCC(=O)N1CCCCC1CCO (stereo unspecified)	-13	7	59*	10	11	4	25	2	-4
CCOC(=O)C1=C(C)NC(C)=C(C(=O)OCC)C1C	-1	12	53	19	-12	11	15	1	11
C#CCN1C(C(=O)OC)CN(CCCCCC)CCS1(=O)=O (stereo unspecified)	9	.	.	.	10	.	.	.	.
CC(C)[C@H]1Cn2nnc(-c3ccccc3)c2Cn2c3ccccc3c(=O)n21	-4	.	.	.	-4	.	.	.	.
COc1ccc2c(C)cc(SCC(=O)c3ccc4c(c3)OCO4)nc2c1	11	16	64*	4	-3	2	27	14	5
